# TTR transcr act = TTR transcription activation, primary screen. activation, % at 16.7 µM. SH-SY5Y TTR promoter Gaussia luciferase, luminescence; 100% = recombinant luciferase protein wells. 92,000 compounds, 1.3% hits;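 active = activation above the mean of all tested compounds plus 3 SD, cut at about 9.5% in these data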;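 also: cells exposed to compounds for one day before reading; 0% = median of all test compound wells on the plate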
# TTR inh HuH7 = HuH7 TTR transcription inhibition, counter-screen. shares compounds with TTR transcr act. 1,100 compounds, 4% hits. HuH7 TTR promoter-Gaussia luciferase reporter, luminescence. inhibition, % at 16.7 µM. AID 1117279;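 active = average inhibition above the solvent-only control wells' mean plus 3 SD, cut at about 15% in these data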;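 also: 0% = cells with DMSO only and 100% = cells with inhibitor control FD; inhibitors lower well luminescence so higher value means more inhibition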
# TTR act confirm = human TTR transcription activation, confirmation | activation, % at 16.7 µM | 1,100 tested, under 10 active | shares compounds with TTR transcr act | SHSY5Y TTR promoter Gaussia luciferase, luminescence; 100% = purified Lucia enzyme wells, no cells;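 active = mean activation above a set limit taken from the earlier primary screen, cut at about 11% in these data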;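 also: 0% = DMSO-treated cells and 100% = recombinant Lucia luciferase without cells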
# Starred values were filed as active, the others as inactive. The entries come from a sample that favours hits as a whole.
SMILES,TTR transcr act,others
CN(Cc1ccccc1)C(=O)Cn1cccc1C(=O)c1ccccc1,-1,
Cc1ccccc1-c1nc(CSc2nc3c(c(=O)[nH]2)CCC3)c(C)o1,1,
Cc1cccc(NC(=S)Nc2cccc(C)n2)n1,1,
Nn1c(SCC(=O)Nc2ccc3c(c2)OCO3)nncc1=O,-2,
Cc1ccc(S(=O)(=O)Nc2ccccc2N2CCOCC2)cc1,-3,
COCCNC(=O)C1(C)CCCN(C(=O)c2cccc(OC(F)(F)F)c2)C1 (stereo not given),1,
C[C@@H](O[Si](c1ccccc1)(c1ccccc1)C(C)(C)C)[C@H]1C(=O)N[C@H](Cc2cn(S(=O)(=O)c3ccccc3)c3ccccc23)C(=O)N1C,-1,
CN(Cc1ccccc1)C(=O)c1ccccc1-c1ccccc1,2,
Cc1cc2ccc3ccccc3c2cc1CN(C)C,6,
COc1ccc(C)cc1NC(=O)COC(=O)C1CCN(C(=O)c2ccc(Cl)cc2)CC1,15*,TTR inh HuH7=-11;TTR act confirm=1
COC(=O)[C@@]1(Cc2ccccc2)[C@H]2C(=O)N(Cc3ccccc3)C(=O)[C@H]2[C@H]2CN=C(SCC3CC3)N21,-1,
CC1(c2nnc(-c3cccc(Cl)c3)o2)CC(c2cccnc2)=NO1 (stereo not given),-2,
O=C(NC1CCCCN(Cc2ccc(Cl)cc2)C1=O)c1cc(-c2ccccc2)no1 (stereo not given),-1,
COc1ccc2oc(=O)c(-c3nnc(N)s3)cc2c1,10*,TTR inh HuH7=-10;TTR act confirm=2
Cc1cccc(NC(=O)C(C)Sc2nc3ccccc3c(=O)n2CCCN2CCOCC2)c1 (stereo not given),21*,TTR inh HuH7=-11;TTR act confirm=1
COc1ccc(S(=O)(=O)NC(C)C(=O)Nc2ccccc2F)cc1 (stereo not given),0,
O=C(NCc1ccc2c(c1)OCO2)C1CCN(S(=O)(=O)N2CCCCC2)CC1,0,
C[C@@H]1CN([C@H](C)CO)C(=O)c2cc(Br)cnc2O[C@H]1CN(C)C(=O)CC1CC1,-1,
Cc1cccc(N2CCN(C(=O)Cn3cccc3C(=O)c3ccccc3)CC2)c1C,1,
CC1(c2nnnn2Cc2ccccc2)CCC(=O)N1CCc1c[nH]c2ccccc12 (stereo not given),-1,
O=c1c2ccccc2sc2nc(C3CCCCC3)n(Cc3ccco3)c(=O)c12,17*,TTR inh HuH7=2;TTR act confirm=-1
COC(=O)[C@]1(CC(C)C)N[C@H](c2ccc(-c3ccc(F)cc3)c(OC)c2)[C@@H]2C(=O)N(C)C(=O)[C@@H]21,13*,TTR inh HuH7=-11;TTR act confirm=0
Clc1ccc(-c2nc(-c3ccncc3)no2)c(Cl)c1,3,
CC(=O)N1CCCc2cc(S(=O)(=O)N3CCCC(C(=O)Nc4ccccc4C)C3)ccc21 (stereo not given),0,
CC1CCCN(C(=O)CCc2ccccc2)C1 (stereo not given),1,
SMILES,TTR transcr act,others
COc1ccc(C(CNC(=O)c2ccco2)N2CCCCC2)cc1 (stereo not given),1,
COc1ccc(C(=S)N2CCCC2)cc1Br,1,
Cc1onc(-c2ccccc2)c1C(=O)Nc1cccc(S(=O)(=O)N2CCCCC2)c1,1,
CCOCC(=O)NCc1ccc2c(c1)OCO2,12*,TTR inh HuH7=-13;TTR act confirm=0
CC1=C(C(=O)N(C(C)C)C(C)C)CC(CC(=O)NCc2cccs2)C(=O)N1Cc1ccc(F)cc1 (stereo not given),1,
CC(C)C[C@@H](COc1ccccc1)N1CCN(C)CCC1=O,3,
OCC1=C[C@@H](O)[C@@H]2C=CO[C@@H](O[C@@H]3O[C@H](CO)[C@@H](O)[C@H](O)[C@H]3O)[C@H]12,2,
COc1cc(-n2c(-c3ccccc3)n[nH]c2=S)c(OC)cc1Cl,0,
Cn1c(N)c(C(=O)COC(=O)c2ccc(-c3ccccc3)cc2)c(=O)n(C)c1=O,-1,
O=C(NCCCc1ccccc1)O[C@@H]1CC[C@@]23CCCN2C(=O)CCC[C@H]3C1,-1,
CNC(=O)c1ccc2cc(OC)c(OC)cc2c1,-1,
CN(Cc1ccc(Cl)cc1Cl)C(=O)Cc1ccc(S(=O)(=O)N2CCOCC2)s1,20*,TTR inh HuH7=-6;TTR act confirm=-1
CC12CC3CC(C)(C1)CC(C(=O)NC(=S)N1CCCCC1)(C3)C2,14*,TTR inh HuH7=-6;TTR act confirm=0
O=C(Oc1cccc2ccccc12)c1ccccc1,0,
CCS(=O)(=O)CCSC1OC(COC(C)=O)C(OC(C)=O)C(OC(C)=O)C1OC(C)=O (stereo not given),-1,
COc1ccc2c3c([nH]c2c1)[C@]1(CCNC=O)Nc2ccccc2C1=NCC3,0,
NC1=NC(=O)/C(=C/c2ccccc2OCC(=O)Nc2ccc(F)cc2)S1,9.9*,TTR inh HuH7=5;TTR act confirm=0
Cc1ccc(C)n1-c1ccc(C(=O)NCC2CCCO2)cc1 (stereo not given),2,
COc1ccccc1N1CCN(Cc2cc(=O)oc3ccccc23)CC1,1,
CCCCCCC(=O)n1ccc2ccc(-c3ccc4ccn(Cc5ccc(OC)cc5)c4c3)cc21,-1,
COc1cc(C(=S)N2CCCC2)ccc1O,1,
C[C@H]1CCC(=O)N([C@H](COc2ccccc2)Cc2ccccc2)CC1,14*,TTR inh HuH7=-5;TTR act confirm=0
CCOc1ccc(S(=O)(=O)N2CCN(Cc3ccc4c(c3)OCO4)CC2)cc1OCC,-2,
CCCOc1cccc(C2/C(=C(/O)c3ccc(OC)cc3)C(=O)C(=O)N2CCN(C)C)c1 (stereo not given),4,
CCCCSc1nc(O)c(Cc2ccccc2)c(=O)[nH]1,2,
SMILES,TTR transcr act,others
Cc1ccc(NC(=O)CCc2c(C)nn(-c3ccc(N4CCOCC4)nn3)c2C)cc1,1,
O=C(COc1ccccc1)N1CCN(c2ccccc2)CC1,2,
COc1cc(NC(=O)c2cc(C)on2)c(OC)cc1Cl,0,
COc1ccc(/C=C/C(=O)OCc2csc(-c3ccccc3)n2)cc1OC,-1,
C[C@@H]1CCC(=O)N(CC[C@H](N=[N+]=[N-])c2ccccc2)CC1,10*,TTR inh HuH7=-7;TTR act confirm=1
Cc1cc(C)c(C(N)=O)c(Nc2ccc3c(c2)OCCO3)n1,10*,TTR inh HuH7=-11;TTR act confirm=0
COc1cccc(CN2CCN(S(=O)(=O)c3ccccc3)CC2)c1OC,8,
COc1ccc(/C(O)=C2/C(=O)C(=O)N(CCCN3CCOCC3)C2c2ccc(N(C)C)cc2)cc1 (stereo not given),1,
Cc1ccc(C(=O)c2ccccc2C(=O)OCC(=O)Nc2cccc([N+](=O)[O-])c2)cc1,-2,
COc1ccc(CN(C)CC(=O)NC(=O)Nc2ccccc2F)cc1,11*,TTR inh HuH7=-14;TTR act confirm=0
CC(NC(=O)C1CCC1)c1ccc2c(c1)OCO2 (stereo not given),-2,
CCOc1ccc(NC(=O)CN(C)Cc2cc(=O)n3c(-c4ccccc4)csc3n2)cc1OCC,4,
O=C(Cc1cccs1)N1CCN(S(=O)(=O)c2ccccc2)CC1,1,
C[C@H]1[C@@H](OC(=O)NCc2ccc(Cl)c(Cl)c2)CC[C@@]23CCCN2C(=O)CCC[C@@H]13,-1,
COc1cccc(CN2CCN(C(=O)[C@H]3O[C@@H](n4cnc5c(N)ncnc54)[C@H](O)[C@@H]3O)CC2=O)c1,1,

# High-throughput results (PubChem BioAssay)
